Screening results from PubChem.
A selection: hits, their analogues and other compounds. The true share with any hit is near 10%.
G9a block: inhibitors of human histone lysine methyltransferase G9a; Potency, µM (titrated, usually from 102 µM), for inactives: at the top dose activity, negative = inhibition, usual class: inhibitors; G9a H3K9 monomethylation, AlphaScreen, 2 h; Q96KQ7; hit rate 8.8% among 350,000; note: % is set by controls: 0 for no effect and ±100 for the full control effect; nearly all actives have a fitted effect of over 75% in size
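Chemiluminescent proximity detection of H3K9 monomethylation, read after 10 min bead incubation in the dark. Reaction: 20 nM G9a, 500 nM biotin-H3K9 peptide, 20 uM SAM cofactor, 2 h, room temperature, following 15 min enzyme-compound preincubation.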
GLS inh: inhibitors of human glutaminase (GLS) | O94925 | GLS enzymatic activity, qHTS titration | Potency, µM (doses to about 45.5 µM), for inactives: at the top dose activity change, negative = inhibition, hits mostly inhibitors | hit rate 0.21% among 410,000 | AID 624170; note: % is set by controls: 0 for no effect and ±100 for the full control effect
Target sequence (O94925 whole entry, looked up): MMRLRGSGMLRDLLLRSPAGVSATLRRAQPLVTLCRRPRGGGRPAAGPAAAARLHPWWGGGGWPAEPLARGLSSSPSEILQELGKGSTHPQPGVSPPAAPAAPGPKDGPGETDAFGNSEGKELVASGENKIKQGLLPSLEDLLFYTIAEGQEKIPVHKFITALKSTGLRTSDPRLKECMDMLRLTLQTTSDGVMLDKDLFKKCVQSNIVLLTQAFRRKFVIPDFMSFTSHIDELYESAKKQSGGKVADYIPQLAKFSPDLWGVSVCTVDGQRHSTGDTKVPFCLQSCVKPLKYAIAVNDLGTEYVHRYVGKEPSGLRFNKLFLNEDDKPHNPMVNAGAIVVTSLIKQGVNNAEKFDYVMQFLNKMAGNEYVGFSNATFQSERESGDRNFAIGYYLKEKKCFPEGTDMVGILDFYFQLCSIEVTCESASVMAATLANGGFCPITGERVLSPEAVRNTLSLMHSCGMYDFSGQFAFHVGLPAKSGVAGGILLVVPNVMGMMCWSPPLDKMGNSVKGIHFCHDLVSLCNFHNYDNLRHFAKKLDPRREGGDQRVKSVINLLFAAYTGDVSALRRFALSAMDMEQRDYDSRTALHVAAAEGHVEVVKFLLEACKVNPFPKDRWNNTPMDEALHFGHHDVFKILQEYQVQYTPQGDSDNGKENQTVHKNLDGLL
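hKGA; 45 mM KH2PO4 pH 8.2 + 0.02% Tween-20; cpd via pin tool; 1 mM Gln soln; GluOx/HRP/Amplex Red; RT 30 min; fluor. t0 & final.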
L3MBTL1 block: L3MBTL1 (human) inhibition; Potency, µM (highest dose often 57.1 µM), for the others: at the highest dose activity, negative = inhibition, usual class: inhibitors; Q9Y468; AlphaScreen L3MBTL1–H3K9me1 peptide binding; hit rate 0.66% among 230,000; note: % is set by controls: 0 for no effect and ±100 for the full control effect; nearly all actives have a fitted effect of over 60% in size
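AlphaScreen assay: L3MBTL1 (50 nM final) was preincubated 30 min at room temperature with biotinylated H3(1-15)K9me1 peptide (75 nM final), then 30 min with library compounds; streptavidin donor and nickel chelate acceptor beads (10 ug/mL final) added, 30 min dark.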
JMJD2A Tudor inh: inhibitors of human JMJD2A Tudor domain; AlphaScreen JMJD2A-Tudor / H3K4me3 peptide binding; Potency, µM (series often up to 114 µM), for inactives: at the top dose activity change, negative = inhibition, most hits filed as inhibitors; hit rate 4.4% among 390,000; note: % is set by controls: 0 for no effect and ±100 for the full control effect; nearly all actives have a fitted effect of over 50% in size
BAZ2B block: BAZ2B (human) inhibition; Potency, µM (series often up to 114 µM), for inactives: top-dose activity change, negative = inhibition, actives largely listed as inhibitors; AlphaScreen BAZ2B-H3K14Ac peptide displacement; hit rate 4.4% among 360,000; Q9UIF8; note: % is set by controls: 0 for no effect and ±100 for the full control effect; nearly all actives have a fitted effect of over 60% in size
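Inhibition is scored as reduced AlphaScreen emission. The BAZ2B/b-H3(5-23)K14Ac complex (50 nM each) in PBS pH 7.4, 0.01% Tween-20 meets compound (up to 110 uM) for 30 min at RT before bead addition.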
HP1b binding inh: HP1-beta chromodomain-methylated histone interaction inhibition; P83916; AlphaScreen HP1-beta / biotin-H3K9me3 peptide binding; Potency, µM (doses to about 114 µM), inactives show at the highest dose activity change, negative = inhibition, hits mostly inhibitors; hit rate 0.56% among 390,000; AID 540317; note: nearly all actives have a fitted effect of over 70% in size
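AlphaScreen: HP1-beta (50 nM) preformed 30 min with biotin-H3(1-18)K9me3 peptide (50 nM) in PBS pH 7.4, 0.01% Tween-20. Compound added for 30 min at RT, then streptavidin donor/nickel chelate acceptor beads (10 ug/mL) for 30 min.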
The depositor's hits bear a star; u = inconclusive; x = no result shown; [ ] = dose if it differs, or a comment. Calls come from the whole dose curve; as a rule, active = well fitted curve in the direction sought with a large enough effect; inconclusive = small, poorly fitted or top-dose-only effect, or another doubt; inactive = no such curve, though single readings can be large; an effect the other way counts as inactive or inconclusive. Potency is the fitted concentration of half-maximal effect.

SMILES | G9a block | GLS inh | L3MBTL1 block | JMJD2A Tudor inh | BAZ2B block | HP1b binding inh
CC(C)(C)OC(=O)Cc1nnc(CNC(=O)c2ccccc2)s1 | x | x | x | -4% | x | x
COc1cc(NC(=O)Cc2noc3ccccc23)cc(OC)c1OC | -32%[59 µM] | 1% | x | u | u | -6%
Cc1ccccc1C(=O)/C=C1/c2ccccc2CC(C)(C)N1C | 34%[59 µM] | -1% | -4% | -26% | 50µM* | 26%
O=C(c1cnc(N2CCCCC2)c2ccccc12)N1CCN(c2cccc(Cl)c2)CC1 | -1%[59 µM] | -5% | x | -19% | -1% | 19%[57 µM]
CCc1cccc(NC(c2nnc(-c3ccccc3)o2)c2ccc(F)cc2Cl)c1 (stereo not given) | 5%[59 µM] | 4% | x | 3% | 7% | 25%
COc1ccc2oc(-c3ccc(C)c(NC(=O)c4ccc(N5CCCCC5)c([N+](=O)[O-])c4)c3)nc2c1 | 3%[59 µM] | -8% | x | -16% | -13% | 9%
S=c1nc[nH]c2c1ncn2C1CCCO1 (stereo not given) | 10µM* | -1% | -12% | 2µM* | u | -17%[57 µM]
NC(=O)CC(NC(=O)Cc1ccc(Br)cc1)c1ccc(NCc2ccccn2)c([N+](=O)[O-])c1 (stereo not given) | -108%[59 µM] | 6% | x | u | 79µM* | 1%
O=C(CSc1nc(-c2ccccc2)[nH]c1-c1ccc(F)cc1)NC1CCCC1 | -48%[59 µM] | -4% | x | u | -25% | 0%
O=C(OCc1cc2ccccc2[nH]c1=O)c1ccccn1 | -4% | -2% | 3% | -3% | u | 14%
COCCCNC(=O)C[C@H]1C[C@H](C(=O)N2CCOCC2)[C@@]2(C)c3[nH]c4cc(-c5ccco5)ccc4c3CCN2C1=O | x | -3% | 11% | -36% | x | 53%
COc1ccc(N2CCN(S(=O)(=O)c3cccc4nsnc34)CC2)cc1 | -11%[12.7 µM] | 36% | x | 56µM* | u | -37%
CCc1ccc2nc3sc(C(=O)N4CCc5ccccc54)c(N)c3cc2c1 | 50µM* | x | -7% | x | -10% | x
COc1ccccc1C(=O)NC(=O)CSc1nc(C)cs1 | 50µM* | 0% | -6% | -4% | 0% | 28%
O=C(NCc1ccc(Cl)cc1)c1ccc2c(=O)n(CC3CCCO3)c(=S)[nH]c2c1 (stereo not given) | -4% | -3% | x | -19% | 2% | 37%
CN1CCN(c2ccc(S(=O)(=O)N3CCCCC3)cc2NC(=O)COc2ccc(F)cc2)CC1 | 28µM* | -6% | 10% | u | u | -13%
COCCn1c(C)cc(C2=NNC(=Nc3ccccc3)SC2)c1C | u | 21% | 7% | -32% | 50µM* | -3%
CCC(=O)Nc1ccc(N2CCOCC2)c(S(=O)(=O)Nc2ccc(OC)cc2)c1 | 1% | -32% | 26% | -4% | u | 13%
Cc1ccc(NC(=O)C(=O)NCC(c2cccnc2)N2CCN(Cc3ccccc3)CC2)cc1C (stereo not given) | -3%[59 µM] | -4% | x | -13% | -1% | 18%
O=S(=O)(c1ccc(F)cc1)N1CCN(c2nc(-c3cccs3)nc3cc(Cl)ccc23)CC1 | x | x | x | -2% | x | 35%
COC1=C/C(=C/c2c(N)n3nc(CC(=O)N4CCCC4)sc3nc2=O)C=CC1=O | u | 0% | x | -34% | -19%[57.1 µM] | 17%
Cc1nc(SCC(=O)OC(C)(C)C)c2c3c(sc2n1)CCCC3 | 0%[59 µM] | 12% | x | 12% | 3% | 42%
COc1ccc(S(=O)(=O)c2c(Nc3cccc(C)c3C)sc(C(=O)c3ccccc3)c2N)cc1 | -4%[59 µM] | -2% | x | -25% | -19% | 24%
CCN=C(Nc1ccc2c(c1)OCO2)SC1CC(=O)N(c2ccccc2F)C1=O (stereo not given) | 19% | 2% | 1% | -1% | 3% | 7%
CC(=O)Nc1cccc(/C(C)=N/Nc2ccc(S(=O)(=O)Nc3ccccc3C(=O)O)cc2[N+](=O)[O-])c1 | x | u | x | 35µM* | x | u
SMILES | G9a block | GLS inh | L3MBTL1 block | JMJD2A Tudor inh | BAZ2B block | HP1b binding inh
Cc1cccc(Cn2cc3c(=O)n(CC(=O)Nc4ccc(C)c(F)c4)nc-3c3cc(F)ccc32)c1 | 3%[59 µM] | 0% | x | 3% | -3% | 24%
CC1=NN(c2ccccc2)C(=O)/C1=C\c1ccc(Br)s1 | 8.9µM* | u | u | 10µM* | 11µM* | u
Cc1cc([N+](=O)[O-])ccc1N=Nc1c(N)[nH]n(-c2ccccc2)c1=O | u | -10% | -16% | -34% | -32% | u
CS(=O)(=O)c1nc(-c2ccco2)cc(C(F)(F)F)n1 | 32µM* | x | -2% | x | -1% | x
CCOc1ccc2nc(NC(=O)c3nc(SC(C)C)ncc3Cl)sc2c1 | u | -1% | x | -16% | -11% | 17%
CCCCCOC(=O)CCN1C(=O)/C(=C2\SC(=S)N(CCC(=O)OCCCCC)C2=O)SC1=S | x | -5% | 52% | -11% | u | -36%
COc1ccc(Cn2c(=S)[nH]c3ccsc3c2=O)cc1 | 8.9µM* | -11% | 4% | -25% | 7% | 52%
NC(=O)C1CCCN(CC(O)COCc2ccc(Cl)cc2)C1 (stereo not given) | -10% | -1% | x | 18µM* | 50µM* | -32%
c1cncc(-c2cncnc2NC2CCNCC2)c1 | 0%[0.501 µM] | x | x | x | x | x
CC(c1ccc(F)cc1)n1c(-c2cccs2)n[nH]c1=S (stereo not given) | 5µM* | -6% | -7% | u | -31% | 20%
CCOC(=O)c1cc(S(=O)(=O)Nc2cc(OC)ccc2OC)[nH]n1 | 11µM* | 33% | x | u | -36% | -4%[57 µM]
Cc1noc(C)c1-c1ccc2ncnc(NC(C)c3ccccc3)c2c1 (stereo not given) | x | x | x | -20% | x | x
Cc1ccc(NC(=O)CSc2nnc3[nH]c(=O)cc(-c4ccccc4)n23)cc1Cl | 0%[59 µM] | 1% | x | u | -13% | -6%
O=C(Nc1ccc(OC(F)(F)F)cc1)c1ccc2nc[nH]c2c1 | 50µM* | 0% | 1% | -13% | -38% | 24%
COc1ccc(N2CC(NC(=O)C3CC3)CC2=O)cc1 (stereo not given) | -8%[59 µM] | -8% | x | -8% | -5% | -11%
Cc1cc(C)cc(OCC(=O)NCC2(N(C)C)CCCCC2)c1 | -27%[59 µM] | 16% | x | -7% | -7% | 34%
CC1CCN(CC(=O)N2c3ccccc3CC2C)CC1 (stereo not given) | -4% | 78% | 10% | -4% | -3% | 28%
COc1ccc(C2CC(=O)c3cc(-c4nc(-c5cccc([N+](=O)[O-])c5)cs4)c(=O)n(-c4cccc(C)c4)c3C2)cc1 (stereo not given) | 16µM* | -3% | x | -25% | -19% | 20%
Cc1ccc(-n2c(N)c(C(=O)N3CCN(C)CC3)sc2=S)cc1 | 2µM* | -4% | -6% | u | -24% | u
O=C(/C=C/c1cccs1)N1CCCCC1 | 23% | -11% | -13% | -6% | -18% | 14%
